This assay deals with Metabotropic glutamate receptor 3 (Rattus norvegicus) (UniProt P31422). In words: PubChem AID 623888. To be noted: HEK/GIRK rat mGlu3, thallium flux fluorescence, Schild, at 10 µM; % glutamate max: glutamate max response with compound, stronger effect = lower value; glutamate EC50 fold shift: stronger effect = higher value.
Sequence of Metabotropic glutamate receptor 3 (Rattus norvegicus) (P31422 whole entry, looked up): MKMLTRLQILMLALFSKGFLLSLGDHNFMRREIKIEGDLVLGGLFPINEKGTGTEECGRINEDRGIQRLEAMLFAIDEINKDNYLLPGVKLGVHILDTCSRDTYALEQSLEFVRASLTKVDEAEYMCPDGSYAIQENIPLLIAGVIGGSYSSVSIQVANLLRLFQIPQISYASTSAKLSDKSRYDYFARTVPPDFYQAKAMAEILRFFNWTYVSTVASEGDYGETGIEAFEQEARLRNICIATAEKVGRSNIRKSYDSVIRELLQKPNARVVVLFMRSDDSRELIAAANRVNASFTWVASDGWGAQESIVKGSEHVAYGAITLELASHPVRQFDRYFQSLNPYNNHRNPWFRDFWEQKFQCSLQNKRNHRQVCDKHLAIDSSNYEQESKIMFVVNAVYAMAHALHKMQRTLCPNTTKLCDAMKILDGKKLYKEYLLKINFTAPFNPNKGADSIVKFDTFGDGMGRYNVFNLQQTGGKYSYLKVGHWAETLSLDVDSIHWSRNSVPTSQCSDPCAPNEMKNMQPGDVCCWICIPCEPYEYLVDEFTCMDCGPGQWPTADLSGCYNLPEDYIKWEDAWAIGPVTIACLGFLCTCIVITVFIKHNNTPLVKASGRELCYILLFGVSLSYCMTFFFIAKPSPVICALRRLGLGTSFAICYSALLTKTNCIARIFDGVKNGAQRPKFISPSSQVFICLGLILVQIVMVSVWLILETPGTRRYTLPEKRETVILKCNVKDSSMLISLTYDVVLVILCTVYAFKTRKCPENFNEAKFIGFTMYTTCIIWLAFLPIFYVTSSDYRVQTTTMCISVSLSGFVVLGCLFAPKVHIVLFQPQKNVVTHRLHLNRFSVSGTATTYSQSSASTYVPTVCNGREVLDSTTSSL

As for `COc1ccc(C#Cc2ccc(C(=O)N3CCC[C@@H](CO)C3)cc2)cc1`, the % glutamate max came to 24.5% and the glutamate EC50 fold shift worked out at 8.96.

These data come from PubChem BioAssay AID623888 (Vanderbilt Specialized Chemistry Center, 2012).
